Reference: PubChem BioAssay (NCI)
This is part of a sample that, as a whole, favours compounds with a hit. Of some 83,000 tested, about 20% had one in any assay.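 Treatment: one concentration, 48 hours, 96-well format. Scoring: percent growth, with anything below 10 considered active.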 Calls of active or inactive are those of the source.

Columns and labels:
Experiment in all cases: NCI-60 one-dose screen, 48 h (100 = growth as untreated, 0 = no growth, -100 = all killed)
SK-MEL-2 melanoma = details: 10 µM unless noted
EKVX NSCLC = details: 10 µM
SN12C renal = details: 10 µM unless noted
UO-31 renal = details: 10 µM unless noted
TK-10 renal = details: 10 µM unless noted
ACHN renal = details: 10 µM unless noted
CAKI-1 renal = details: 10 µM unless noted
A498 renal = details: 10 µM unless noted
CCRF-CEM leukemia = details: 10 µM
MOLT-4 leukemia = details: 10 µM unless noted
SR leukemia = details: 10 µM unless noted
OVCAR-8 ovarian = details: 10 µM unless noted
OVCAR-5 ovarian = details: 10 µM unless noted
OVCAR-4 ovarian = details: 10 µM unless noted
SK-OV-3 ovarian = details: 10 µM unless noted
IGROV1 ovarian = details: 10 µM unless noted
OVCAR-3 ovarian = details: 10 µM unless noted
HS 578T breast = details: 10 µM unless noted
NCI/ADR-RES ovarian = details: 10 µM unless noted
RPMI-8226 leukemia = details: 10 µM unless noted

Structure (SMILES) | growth (SK-MEL-2 melanoma) | growth (EKVX NSCLC) | growth (SN12C renal) | growth (UO-31 renal) | growth (TK-10 renal) | growth (ACHN renal) | growth (CAKI-1 renal) | growth (A498 renal) | growth (CCRF-CEM leukemia) | growth (MOLT-4 leukemia) | growth (SR leukemia) | growth (OVCAR-8 ovarian) | growth (OVCAR-5 ovarian) | growth (OVCAR-4 ovarian) | growth (SK-OV-3 ovarian) | growth (IGROV1 ovarian) | growth (OVCAR-3 ovarian) | growth (HS 578T breast) | growth (NCI/ADR-RES ovarian) | growth (RPMI-8226 leukemia)
CC1=C(C)C(=O)C(C(C)C2=C(C)C(=O)C(C)=C(C)C2=O)=C(C)C1=O | 97.8% (inactive) | 61.7% (inactive) | 120% (inactive) | 83.8% (inactive) | 75.7% (inactive) | 110% (inactive) | 142% (inactive) | 84.6% (inactive) | 67.4% (inactive) | 32.9% (inactive) | 56% (inactive) | 99.1% (inactive) | 44% (inactive) | 104% (inactive) | 98.1% (inactive) | 2.57% (active) | 150% (inactive) | 77.9% (inactive) | 91.9% (inactive) | 
COc1cc(OC)c2c(=O)cc(-c3ccccc3)oc2c1 | 103% (inactive) | 103% (inactive) | 93% (inactive) | 70.2% (inactive) | 85.9% (inactive) | 103% (inactive) | 86.4% (inactive) | 77.1% (inactive) | 26.9% (inactive) | 80.4% (inactive) | 31.3% (inactive) | 103% (inactive) | 93.7% (inactive) | 105% (inactive) | 105% (inactive) | 7.82% (active) | 104% (inactive) | 113% (inactive) | 109% (inactive) | 
O=C1/C(=C/c2ccc(Cl)cc2)CCC/C1=C\c1ccc(Cl)cc1 | 117% (inactive) | 89.2% (inactive) | 92% (inactive) | 74.1% (inactive) | 123% (inactive) | 95% (inactive) | 89.4% (inactive) | 105% (inactive) | 78.1% (inactive) | 80.2% (inactive) | 48.7% (inactive) | 68.9% (inactive) | 96.7% (inactive) |  | 88% (inactive) | 62.6% (inactive) | 55.8% (inactive) |  | 87.2% (inactive) | -0.252% (active)
CC(C)(C)OC(=O)N1C/C(=C\c2ccccc2)C(=O)/C(=C/c2ccccc2)C1 | 94.2% (inactive) | 97.7% (inactive) | 93.5% (inactive) | 71.9% (inactive) | 102% (inactive) | 106% (inactive) | 84.8% (inactive) | 101% (inactive) | 76.4% (inactive) | 71.8% (inactive) |  | 96.5% (inactive) | 86.5% (inactive) | 97.9% (inactive) | 95.2% (inactive) | 95.5% (inactive) | 103% (inactive) | 102% (inactive) | 98.9% (inactive) | 31% (inactive)
CCOC(=O)C1=C(C(F)(F)F)NC(=O)NC1CN1C(=O)c2ccccc2C1=O (configuration not stated) | 109% (inactive) | 104% (inactive) | 104% (inactive) | 102% (inactive) | 122% (inactive) | 120% (inactive) | 114% (inactive) | 118% (inactive) | -21.1% (active) | 70.5% (inactive) | 5.85% (active) | 114% (inactive) | 94.2% (inactive) | 110% (inactive) | 121% (inactive) | 122% (inactive) | 129% (inactive) | 111% (inactive) | 107% (inactive) | 
COc1ccc(Cn2cc3c(c2-c2ccccc2)CCc2cnoc2-3)cc1N | 41% (inactive) | 16.5% (inactive) | 36.2% (inactive) | 29.7% (inactive) | 76.2% (inactive) | 31% (inactive) | 7.24% (active) | 1.34% (active) | 18% (inactive) | 25.3% (inactive) | 11.8% (inactive) | 30% (inactive) | 54.5% (inactive) | 44.5% (inactive) | -4.08% (active) |  | -19.5% (active) | 10.4% (inactive) | -1.43% (active) | 23.5% (inactive)
CCOC(=O)CNS(=O)(=O)CC(=O)c1ccccc1 | 128% (inactive) | 90.3% (inactive) | 84.2% (inactive) | 86.6% (inactive) | 80.9% (inactive) | 99.5% (inactive) | 93% (inactive) | 117% (inactive) | 105% (inactive) | 109% (inactive) |  | 108% (inactive) | 101% (inactive) | 85.4% (inactive) | 105% (inactive) | 94.6% (inactive) | 126% (inactive) | 124% (inactive) | 102% (inactive) | 96.1% (inactive)
